The subject of assay [1] is Plasmodium falciparum Sir2 (PF13_0152, Sir2A). Nature of the assay: pfSir2 binders on small-molecule microarrays, primary screen, biochemical, small-molecule microarray, 635 nm fluorescence (AID 1098).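 Note: score merges spot fluorescence intensity with its signal-to-noise ratio.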 Particulars: small-molecule microarray binding, fluorescence 635 nm; higher = more signal.
Assay [2] can be described thus: small-molecule microarray binders of probe aDKK1, primary screen, biochemical, biotinylated probe, 635/667 nm fluorescence (AID 1099).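 Note: score merges 667nm spot fluorescence with signal to noise across triplicate slides; reference of the scale not given here.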 Particulars: higher = more signal.
A short description of assay [3]: small-molecule microarray binders of probe aCHRDL2, primary screen, biochemical, biotinylated probe, 635/667 nm fluorescence (AID 1100). The conditions noted are these: higher = more signal.
The nature of assay [4]: splicing luciferase reporter signal modulators, primary screen, spliceosome inhibition project, cell-based, HEK293, splice +/- reporter (AID 1101).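 Note: HEK293 cells carrying a splicing-competent luciferase reporter gene; test concentration not given here.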 Particulars: luminescence, 24 h, higher = more signal, called active from +8 up or from −8 down. (In general: Reporter assays use an easily measured gene product as a stand-in for the process of interest.)
Assay [5] has as its target Fibroblast growth factor 10 (Homo sapiens) (UniProt O15520). The assay can be described thus: FGF10 binders on small-molecule microarrays, primary screen, biochemical, small-molecule microarray, 635 nm fluorescence (AID 1102). The conditions noted are these: FGF10 binding, fluorescence 635 nm, higher = more signal.
For assay [6], the system named is glycogen synthase kinase-3 (GSK3A per assay name; protocol says GSK3B). Nature of the assay: GSK3 binders on small-molecule microarrays, primary screen, biochemical, small-molecule microarray, 635 nm fluorescence, GSK3A (AID 1103). Note: the record names both GSK3A and GSK3B. Particulars: small-molecule microarray binding, fluorescence 635 nm; higher = more signal.
For assay [7], the target named is Epidermal growth factor receptor (Homo sapiens) (UniProt P00533). Nature of the assay: EGFR binders on small-molecule microarrays, primary screen, biochemical, small-molecule microarray, 635 nm fluorescence (AID 1104).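 Note: score merges 667 nm emission intensity with spot signal to noise over triplicate slides.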 Particulars: EGFR binding, higher = more signal.
Epidermal growth factor receptor (Homo sapiens), sequence (P00533 whole entry, looked up): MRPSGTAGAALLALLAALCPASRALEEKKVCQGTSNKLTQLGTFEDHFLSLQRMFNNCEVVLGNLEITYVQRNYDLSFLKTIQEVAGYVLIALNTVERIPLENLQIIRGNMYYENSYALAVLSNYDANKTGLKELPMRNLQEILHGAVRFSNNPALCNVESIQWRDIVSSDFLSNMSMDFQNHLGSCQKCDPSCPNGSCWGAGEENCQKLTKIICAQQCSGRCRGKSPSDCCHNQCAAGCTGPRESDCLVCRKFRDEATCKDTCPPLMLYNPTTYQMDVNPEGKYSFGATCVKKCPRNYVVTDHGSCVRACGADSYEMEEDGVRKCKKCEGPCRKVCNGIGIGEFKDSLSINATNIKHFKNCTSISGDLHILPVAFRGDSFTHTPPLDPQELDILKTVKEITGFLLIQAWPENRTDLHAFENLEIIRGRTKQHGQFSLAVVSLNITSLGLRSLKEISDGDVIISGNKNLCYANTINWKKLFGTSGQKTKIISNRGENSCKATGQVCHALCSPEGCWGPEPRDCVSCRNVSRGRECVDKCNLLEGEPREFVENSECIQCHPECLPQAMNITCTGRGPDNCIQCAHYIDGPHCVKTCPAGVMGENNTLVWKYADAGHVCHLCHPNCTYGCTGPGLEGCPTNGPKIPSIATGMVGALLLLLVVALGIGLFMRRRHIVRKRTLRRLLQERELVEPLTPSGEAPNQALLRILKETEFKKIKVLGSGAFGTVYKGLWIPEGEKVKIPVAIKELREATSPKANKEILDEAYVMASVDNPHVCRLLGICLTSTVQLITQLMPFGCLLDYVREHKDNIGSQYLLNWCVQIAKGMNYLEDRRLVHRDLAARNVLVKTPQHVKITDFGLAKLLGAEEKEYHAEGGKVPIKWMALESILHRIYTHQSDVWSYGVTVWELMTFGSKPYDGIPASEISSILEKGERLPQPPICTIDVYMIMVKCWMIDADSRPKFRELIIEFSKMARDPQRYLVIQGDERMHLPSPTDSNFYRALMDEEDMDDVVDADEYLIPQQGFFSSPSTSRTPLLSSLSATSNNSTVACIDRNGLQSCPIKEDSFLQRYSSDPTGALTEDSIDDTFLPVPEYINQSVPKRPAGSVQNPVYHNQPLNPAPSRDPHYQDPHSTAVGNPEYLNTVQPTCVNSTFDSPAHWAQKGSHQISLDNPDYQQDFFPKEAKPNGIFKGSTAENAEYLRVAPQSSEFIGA
Assay [8] addresses Follistatin-related protein 3 (Homo sapiens) (UniProt O95633). The assay can be described thus: FSTL3 binders on small-molecule microarrays, primary screen, biochemical, small-molecule microarray, 635 nm fluorescence (AID 1105).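 Note: score merges emission near 667 nm and signal to noise per printed spot across three slides.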 Particulars: FSTL3 binding, higher = more signal.
Assay [9] has as its target Dickkopf-related protein 1 (Homo sapiens) (UniProt O94907). Nature of the assay: DKK1 binders on small-molecule microarrays, primary screen, biochemical, small-molecule microarray, 635 nm fluorescence scan (AID 1106).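 Note: score merges emission near 667 nm with signal to noise over three replicate slides.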 The conditions noted are these: DKK1 binding, higher = more signal.
Assay [10] relates to Inhibin beta A chain (activin A). The assay can be described thus: INHBA (activin A) binders on microarrays, primary screen, biochemical, small-molecule microarray, 635 nm fluorescence scan (AID 1107).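 Note: mouse activin A protein probed at 4.33 µg/mL on printed slides; score merges bound-protein fluorescence near 667 nm with spot signal-to-noise.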 Particulars: small-molecule microarray binding, higher = more signal.

Structures are written as SMILES. Activity calls are given as the source filed them.

Follistatin-related protein 3 (Homo sapiens), sequence (O95633 whole entry, looked up): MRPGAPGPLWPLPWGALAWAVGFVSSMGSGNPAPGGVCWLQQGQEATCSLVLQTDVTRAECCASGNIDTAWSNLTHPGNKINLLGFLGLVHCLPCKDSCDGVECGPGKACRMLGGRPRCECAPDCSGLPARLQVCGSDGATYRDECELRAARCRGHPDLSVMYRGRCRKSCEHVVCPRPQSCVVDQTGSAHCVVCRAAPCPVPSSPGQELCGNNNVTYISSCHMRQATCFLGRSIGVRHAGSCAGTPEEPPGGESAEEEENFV
Dickkopf-related protein 1 (Homo sapiens), sequence (O94907 whole entry, looked up): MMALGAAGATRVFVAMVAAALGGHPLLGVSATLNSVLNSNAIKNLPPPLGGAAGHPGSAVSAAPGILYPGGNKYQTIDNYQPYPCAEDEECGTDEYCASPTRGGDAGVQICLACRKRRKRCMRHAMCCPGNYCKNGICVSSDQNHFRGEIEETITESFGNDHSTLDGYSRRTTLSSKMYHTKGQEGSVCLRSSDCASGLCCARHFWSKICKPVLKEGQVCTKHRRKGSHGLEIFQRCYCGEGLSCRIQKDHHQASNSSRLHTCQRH
Fibroblast growth factor 10 (Homo sapiens), sequence (O15520 whole entry, looked up): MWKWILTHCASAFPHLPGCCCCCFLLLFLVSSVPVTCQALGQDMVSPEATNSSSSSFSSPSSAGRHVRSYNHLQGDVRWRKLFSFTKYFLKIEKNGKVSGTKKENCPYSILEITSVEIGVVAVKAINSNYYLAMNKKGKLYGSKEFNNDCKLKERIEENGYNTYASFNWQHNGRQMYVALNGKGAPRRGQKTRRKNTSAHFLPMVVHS

In the case of `O=C1C2C=CC(C(O)COCc3ccccc3)N(Nc3ccc([N+](=O)[O-])cc3)C2C(=O)N1c1ccccc1` (stereo not given), the composite z-score in [1] worked out at 1.06; in assay [2] it was 0.735; in [3] it was 0.889; in [5], 1.05; in assay [6], 1.32; in assay [7], 0.42. In addition, the composite z-score in assay [8] is 1.22; in [9], 0.111; in assay [10], 0.976. In addition, in assay [4], the z-score was -1.44 (inactive).
As to `CC(c1ccccc1)C(O)C1C=CC2C(=O)N(C)C(=O)C2N1NC(=O)OC(C)(C)C` (stereo not given), the composite z-score in assay [1] was 1.16; in [2] it was 0.354; in assay [3], 0.488; in assay [5] it was 1.02; in assay [6], 1.28; in assay [7], 0.469. The figures for the composite z-score in [8], in assay [9] and in assay [10] were 0.907, 0.237 and 0.633, respectively. For the same molecule, the z-score in [4] is 1.18 (inactive).
Regarding `COC(=O)C[C@H]1O[C@@H](CCc2ccccc2)[C@@H](C)[C@@H]1[Si](C)(C)c1ccc(OC)cc1`, the composite z-score was -1.04 in assay [1]; -0.0884 in assay [2]; -0.149 in assay [3]; -0.587 in [5]; -1.04 in assay [6]; 0.239 in assay [7]. Also, the composite z-score in [8] was -0.232; in assay [9], 0.149; in [10] it was 0.0026. Further, the z-score in [4] is 0.0234 (inactive).
Take `[N-]=[N+]=NCc1ccccc1C[C@@]1(C(=O)NCC(O)CO)N=C(c2ccc(OCCCO)cc2)O[C@@H]1c1ccccc1` (stereo not given in full): the composite z-score in assay [1] was 0.048; in assay [2], 1.15; in assay [3], 1.22; in [5], -0.181; in [6], -0.538; in assay [7], -0.455. Besides, the composite z-score in assay [8] was -1.3; in [9] it was -1.58; in assay [10] it was 0.377. The z-score in assay [4] is -0.195 (inactive).
In the case of `CC(C)Cc1ccc(CN2CC[C@@H](N)C2)cc1`, the composite z-score was 0.472 in assay [1]; -0.459 in assay [2]; -0.275 in [3]; -1.16 in assay [5]; -0.727 in assay [6]; -1.06 in [7]. The composite z-score was -0.431 in [8], -0.444 in assay [9] and 0.419 in [10]. Besides, the z-score in [4] was -1.75 (inactive).
For `C=CCNC(=O)[C@@H]1[C@H]2C(=O)O[C@H](c3ccccc3)[C@H](c3ccccc3)N2[C@H](c2ccc(OCCO)cc2)[C@@]12C(=O)N(C(=O)OCCOC)c1ccc(C#CCNC(N)=O)cc12`, the composite z-score in assay [1] came out at 1.43; in [2], 0.478; in [3], 0.747; in assay [5] it was 0.704; in [6], 0.549; in assay [7], 0.555. Besides, the composite z-score in assay [8] turned out to be 0.898; in assay [9], 0.554; in assay [10], 1.2. In addition, the z-score in assay [4] was 0.184 (inactive).
As for `CCC(CC)C(O)C1C=CC2C(=O)N(c3ccccc3)C(=O)C2N1Nc1ccccc1` (stereo not given), the composite z-score in assay [1] was 1.52; in assay [2], 1.29; in assay [3], 1.15; in assay [5] it was 0.988; in assay [6], 1.21; in assay [7], 0.452. Further, the composite z-score in assay [8] came out at 1.38; in [9] it was 0.0269; in assay [10], 0.555. Besides, the z-score in [4] is -0.326 (inactive).
For the molecule `COc1ccc(C#Cc2ccc3c(c2)[C@]2(C(=O)N3)[C@H](c3ccc(O)cc3)N3[C@H](c4ccccc4)[C@H](c4ccccc4)OC(=O)[C@H]3[C@@H]2C(=O)N2CCc3cc(OC)c(OC)cc3C2)cc1`, the composite z-score in [1] is 1.46; in [2], -0.157; in [3], -0.208; in assay [5], 0.768; in [6], 1.26; in [7], 0.469. For the same molecule, the composite z-score in assay [8] is 0.853; in assay [9], 0.31; in assay [10], 0.155. Also, in assay [4], the z-score is 1.34 (inactive).
Regarding `O=C1C2C=CC(C(O)c3cc(C(F)(F)F)cc(C(F)(F)F)c3)N(Nc3ccccc3)C2C(=O)N1c1ccccc1` (stereo not given), the composite z-score was 1.24 in [1]; 0.723 in [2]; 0.433 in [3]; -0.239 in [5]; 0.22 in assay [6]; -0.303 in assay [7]. Further, the composite z-score is -0.154 in [8], -0.667 in assay [9] and 1.01 in assay [10]. In [4], the z-score was -2.9 (inactive).
Regarding `CCOC(=O)C[C@H]1[C@H](OC(=O)c2cc3ccccc3oc2=O)[C@@H](NC(=O)CC(C)C)c2cc(OCCCO)ccc2N1C(=O)c1ccccc1`, the composite z-score was 0.0288 in assay [1]; -0.179 in [2]; -0.428 in assay [3]; 0.644 in assay [5]; 0.53 in assay [6]; 0.393 in [7]. Also, the composite z-score was 0.358 in assay [8], 0.371 in assay [9] and -0.0294 in assay [10]. For the same molecule, the z-score in assay [4] is -1.04 (inactive).
With `CS(=O)(=O)CCOC(=O)C1=CC(CCCO)=CC(c2ccc(CN3CCCC3)cc2)N(Cc2cccc(OC(F)(F)F)c2)C=C1C(=O)OCCS(C)(=O)=O` (stereo not given), the composite z-score in assay [1] was found to be 1.02; in assay [2], 0.275; in [3] it was 0.367; in assay [5], 1.19; in assay [6], 0.997; in assay [7], 0.582. Besides, the figures for the composite z-score in [8], in assay [9] and in assay [10] were 0.945, 0.468 and 1.32, respectively. Also, the z-score in assay [4] is 0.0999 (inactive).
As to `COc1ccc([C@H]2C[C@H]3C(I)=C[C@@H]2C(=O)[C@]32CO2)cc1`, the composite z-score in [1] was 0.802; in assay [2], 0.168; in assay [3], -0.206; in [5], 0.66; in [6], -0.611; in [7], -0.0989. Further, the values for the composite z-score in assay [8], in assay [9] and in assay [10] were 0.926, 0.726 and 0.508, respectively. Besides, the z-score in [4] was -0.568 (inactive).
Take `COC(=O)[C@@]1(Cc2ccccc2)[C@H]2c3cc(C(=O)N(C)C)n(Cc4ccc(OC)c(OC)c4)c3C[C@H]2CN1C(=O)c1ccccc1`: the composite z-score in assay [1] was 0.0313; in [2], 0.905; in assay [3], 0.94; in [5] it was 1.44; in [6], 0.454; in [7], 0.568. The results for the composite z-score in assay [8], in assay [9] and in assay [10] were 0.609, -0.833 and 0.67, respectively. The z-score in [4] is -4.08 (inactive).
On to `CC(=O)n1cc(C(O)C2C=CC3C(=O)NC(=O)C3N2Nc2ccccn2)c2ccccc21` (stereo not given), for which the composite z-score in assay [1] was 0.452; in [2], -0.0908; in [3] it was 0.0413; in [5], 0.168; in [6], 0.0973; in assay [7], 0.523. Further, the results for the composite z-score in assay [8], in assay [9] and in assay [10] were 0.225, 0.339 and 0.709, respectively. For the same molecule, the z-score in [4] was 2.28 (inactive).
As for `COC(=O)c1c(CC[C@@H](CO)NC(=O)N[C@@H](Cc2ccccc2)Cn2cc(-c3ccccn3)nn2)oc(C(=O)N2CCOCC2)c1C(=O)OC`, the composite z-score in assay [1] is 0.327; in assay [2], -0.299; in [3] it was -0.247; in [5], 0.136; in [6], -0.27; in assay [7], -0.002. The composite z-score in [8] was 0.172; in [9], -0.296; in assay [10], 0.119. Further, in assay [4], the z-score was 0.373 (inactive).
As for `COc1ccc(-c2cc3c(c(Cc4ccccc4)n2)[Si](C(C)C)(C(C)C)OC3)cn1`, the composite z-score is 0.409 in assay [1]; 0.0847 in assay [2]; -0.386 in assay [3]; -0.156 in assay [5]; -0.949 in assay [6]; 0.343 in [7]. In addition, the composite z-score was -0.139 in assay [8], 0.085 in assay [9] and 0.256 in assay [10]. The z-score in assay [4] is -0.267 (inactive).
`C=CCC(OC(C)=O)[C@@H]1[C@@H](N(Cc2ccc(-c3cccc(C(F)(F)F)c3)o2)C(=O)c2cccc3ccccc23)c2cc(OCCCO)ccc2N1C(=O)Cc1ccc2ccccc2c1` (stereo not given in full): the composite z-score in [1] is 0.25; in [2], 0.102; in assay [3] it was 0.291; in assay [5], 0.0246; in assay [6], -1.07; in assay [7] it was -0.352. Moreover, the composite z-score in assay [8] is 0.117; in assay [9], -0.282; in assay [10], 0.95. The z-score in assay [4] is -0.896 (inactive).

Values taken from PubChem BioAssay.
